The nature of assay [1]: CPHEA_Stoker_NIS_Cytotoxicity: Cytotoxicity Assessment for CPHEA's Radioactive Iodide Uptake (RAIU) Assay for Sodium/Iodide Symporter (NIS) Inhibition, Stoker and Laws Labs (AID 2283897).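 For AC50: active means loss of ATP signal versus DMSO meaning cytotoxicity.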 An outline of the steps:
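Viability in hNIS-HEK293T-EPA cells is scored as a drop in luciferase-detected ATP following 2-hour room-temperature exposure (0.001–100uM; triplicate wells, three cell passages), with DMSO as negative control.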

The target in assay [2] is Estrogen receptor (Homo sapiens) (UniProt P03372). As to the kind of experiment: ATG_hERa_XSP2: Attagene TRANS-FACTORIAL Multi-Species (XSP2) HepG2 Assay for human Estrogen Receptor (ERa) (AID 2283827). The gist of the method:
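Trans-activation of exogenous human ERa-Gal4 chimera read in HepG2 as reporter transcript after 24 h exposure; medium included 3 nM 6-alpha-fluorotestosterone and 1.5 nM norgestrel. Quantified by RT-PCR with capillary electrophoresis, positive-direction fitting against DMSO.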

The test system of assay [3] is frog Estrogen Receptor (ER2), gene 100174814. As to the kind of experiment: ATG_frER2_XSP2: Attagene TRANS-FACTORIAL Multi-Species (XSP2) HepG2 Assay for frog Estrogen Receptor (ER2) (AID 2283828). An outline of the steps: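 Cells were transfected with reporter constructs under GAL4-UAS control, dosed with chemicals for 24 h, then lysed for RNA; the frog ER2-driven reporter mRNA was quantified by capillary electrophoresis of labeled PCR fragments, with activity fitted upward from DMSO.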

For assay [4], the target named is Peroxisome proliferator-activated receptor gamma (Homo sapiens) (UniProt P37231). As to the kind of experiment: ATG_hPPARg_XSP2: Attagene TRANS-FACTORIAL Multi-Species (XSP2) HepG2 Assay for human Peroxisome Proliferator-activated Receptor gamma (PPARg) (AID 2283829).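 Note: actives raise reporter mRNA above DMSO so AC50 reflects PPARg activation.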 The gist of the method: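 After transfecting HepG2 with GAL4-UAS reporter constructs, cells are dosed for 24 h; total RNA is reverse-transcribed, PCR-amplified, FAM-labeled, HpaI-digested and resolved by capillary electrophoresis. Activity is measured as mRNA induction relative to DMSO.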

Assay [5] addresses Nuclear receptor subfamily 1 group I member 2 (Mus musculus) (UniProt O54915). Description: ATG_mPXR_XSP2: Attagene TRANS-FACTORIAL Multi-Species (XSP1) HepG2 Assay for mouse Pregnane X Receptor (PXR) (AID 2283831). The gist of the method:
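Reporter transcripts were quantified by RT-PCR, FAM primer extension, HpaI digestion and capillary electrophoresis after 24 h of chemical exposure in transiently transfected HepG2 cells carrying chimeric receptor-GAL4 constructs; DMSO served as baseline.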

The target of assay [6] is zebrafish Thyroid Hormone Receptor alpha (TRa), thraa (gene 30670) (UniProt Q98867). Description: ATG_zfTRa_XSP2: Attagene TRANS-FACTORIAL Multi-Species (XSP1) HepG2 Assay for zebrafish Thyroid Hormone Receptor alpha (TRa) (AID 2283832).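 Note: actives raise zebrafish TRa-Gal4 reporter transcript above DMSO baseline.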 An outline of the steps:
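HepG2, transient MRTU transfection, exogenous NR-Gal4 chimeras; 24 h dosing; mRNA readout via RT-PCR/CE fluorescence; positive direction vs DMSO.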

A short description of assay [7]: ATG_M_61_XSP2: Attagene TRANS-FACTORIAL Multi-Species (XSP2) HepG2 Assay for M61 Transcription Factor (Internal Marker) (AID 2283835; active = hit-call score of the fitted dose curve at least 0.9, where 1 is the maximum; inactive = score below 0.9;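 note: reporter mRNA of an internal background marker read by RT-PCR and capillary electrophoresis; active means a rise in signal above the DMSO baseline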). The gist of the method: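 Transient MRTU transfection of human HepG2; 24 h chemical dosing with 3 nM 6-alpha-fluorotestosterone + 1.5 nM norgestrel added for AR stimulation. RNA isolated, RT, PCR, FAM-labelled, HpaI cut, CE read. Positive direction vs DMSO.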

Assay [8] deals with zebrafish Thyroid Hormone Receptor beta (TRb), thrb (gene 30607) (UniProt Q9PVE4). Description: ATG_zfTRb_XSP2: Attagene TRANS-FACTORIAL Multi-Species (XSP1) HepG2 Assay for zebrafish Thyroid Hormone Receptor beta (TRb) (AID 2283836). The gist of the method: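 Transfect HepG2 with multiple reporter transcription units, dose chemical, incubate 24 h. Isolate RNA, reverse-transcribe, amplify and fluorescently label reporter sequences, digest with HpaI, then resolve by capillary electrophoresis. Positive direction fitted against DMSO.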

The target of assay [9] is human Thyroid hormone Receptor alpha (TRa), THRA (gene 7067) (UniProt P10827). As to the kind of experiment: ATG_hTRa_XSP2: Attagene TRANS-FACTORIAL Multi-Species (XSP2) HepG2 Assay for human Thyroid hormone Receptor alpha (TRa) (AID 2283838). The gist of the method:
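Reporter transcripts were read by RT-PCR with fluorescent primer extension, HpaI digestion and capillary electrophoresis. These came from HepG2 cells carrying multiplexed TRa-Gal4 TRANS constructs, harvested 24 hours after dosing. The medium also held 6-alpha-fluorotestosterone (3 nM) and norgestrel (1.5 nM), and increases were fitted against DMSO.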

Assay [10] can be described thus: CEETOX_H295R_11DCORT_noMTC: CeeTox H295R High-throughput Steroidogenesis Assay for 11-Deoxycortisol (11DCORT), maximum tolerated concentration (MTC) filtered results only (AID 2283911; active = hit-call score of the fitted dose curve at least 0.9, where 1 is the maximum; inactive = score below 0.9). The settings on record: actives raise or lower the signal. The gist of the method: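 Steroidogenesis was stimulated in H295R cells with 10 uM forskolin for 48 h before a 48 h chemical exposure. Secreted 11-deoxycortisol was measured by tandem mass spectrometry and fitted bidirectionally against DMSO controls.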

The nature of assay [11]: CEETOX_H295R_OHPREG_noMTC: CeeTox H295R High-throughput Steroidogenesis Assay for OH-Pregnenolone (OHPREG), maximum tolerated concentration (MTC) filtered results only (AID 2283912; active = hit-call score of the fitted dose curve at least 0.9, where 1 is the maximum; inactive = score below 0.9). The settings on record: actives raise or lower the signal. An outline of the steps: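 H295R; 10 uM forskolin 48 h pre-stim; test cpd in DMSO (0.1% final) 48 h; media MTBE-extracted, HPLC-MS/MS for OH-pregnenolone; bidirectional fit vs DMSO; no MTC (MTT) filtering.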

Assay [12] in a line: CEETOX_H295R_OHPROG_noMTC: CeeTox H295R High-throughput Steroidogenesis Assay for OH-Progesterone (OHPROG), maximum tolerated concentration (MTC) filtered results only (AID 2283914; active = hit-call score of the fitted dose curve at least 0.9, where 1 is the maximum; inactive = score below 0.9). The settings on record: actives raise or lower the signal. An outline of the steps: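 Medium hormone measured by reverse-phase C18 HPLC with positive electrospray MS/MS after MTBE liquid-liquid extraction. Cells had 48 h forskolin (10 uM) prestimulation, then 48 h chemical dosing. Gain or loss of signal fitted relative to DMSO baseline.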

The nature of assay [13]: CEETOX_H295R_ANDR_noMTC: CeeTox H295R High-throughput Steroidogenesis Assay for Androstenedione (ANDR), maximum tolerated concentration (MTC) filtered results only (AID 2283915; active = hit-call score of the fitted dose curve at least 0.9, where 1 is the maximum; inactive = score below 0.9). As to conditions: actives raise or lower the signal. The gist of the method:
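Androstenedione secreted into medium was measured by LC-MS/MS after MTBE extraction. Human adrenal H295R cells received 10 uM forskolin for 48 h before 48 h chemical exposure (0.1% DMSO). Gain or loss fitted against DMSO, including concentrations above the MTT-derived MTC.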

Assay [14] is described as follows: CEETOX_H295R_CORTISOL_noMTC: CeeTox H295R High-throughput Steroidogenesis Assay for Cortisol, maximum tolerated concentration (MTC) filtered results only (AID 2283916; active = hit-call score of the fitted dose curve at least 0.9, where 1 is the maximum; inactive = score below 0.9). As to conditions: actives raise or lower the signal. An outline of the steps:
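H295R human adrenal cells prestimulated 48 h with 10 uM forskolin, then exposed 48 h to chemical in 0.1% DMSO; cortisol in medium quantified by HPLC-MS/MS; bidirectional fit vs DMSO baseline, concentrations not MTT-filtered for MTC.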

Assay [15] in a line: CEETOX_H295R_CORTIC_noMTC: CeeTox H295R High-throughput Steroidogenesis Assay for Corticosterone (CORTIC), maximum tolerated concentration (MTC) filtered results only (AID 2283917; active = hit-call score of the fitted dose curve at least 0.9, where 1 is the maximum; inactive = score below 0.9). As to conditions: actives raise or lower the signal. The gist of the method:
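Corticosterone secreted into the medium was measured by reverse-phase C18 HPLC with tandem MS after MTBE extraction. Cells (H295R) had 48 h forskolin (10 uM) stimulation before 48 h chemical exposure; gain or loss of signal was fitted relative to DMSO.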

A short description of assay [16]: CEETOX_H295R_DOC_noMTC: CeeTox H295R High-throughput Steroidogenesis Assay for DOC, maximum tolerated concentration (MTC) filtered results only (AID 2283918; active = hit-call score of the fitted dose curve at least 0.9, where 1 is the maximum; inactive = score below 0.9). As to conditions: actives raise or lower the signal. An outline of the steps:
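H295R cells prestimulated 48 h with 10 uM forskolin, then exposed 48 h to chemical in 0.1% DMSO. 11-Deoxycorticosterone in medium measured by MTBE extraction and HPLC-MS/MS; bidirectional fit vs DMSO, no MTC filter.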

Assay [17] in a line: CEETOX_H295R_ESTRADIOL_noMTC: CeeTox H295R High-throughput Steroidogenesis Assay for Estradiol, maximum tolerated concentration (MTC) filtered results only (AID 2283919; active = hit-call score of the fitted dose curve at least 0.9, where 1 is the maximum; inactive = score below 0.9). The settings on record: actives raise or lower the signal. The gist of the method:
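Readout: dansyl-derivatized estradiol quantified by LC-MS/MS in medium from H295R cells dosed 48 h (0.1% DMSO) following 48 h forskolin (10 uM) prestimulation. Gain or loss of signal fitted against DMSO; no MTC filtering applied.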

Assay [18] has as its system turtle Thyroid Hormone Receptor, alpha (TRa), gene 101949057. Description: ATG_trTRa_XSP2: Attagene TRANS-FACTORIAL Multi-Species (XSP1) HepG2 Assay for turtle Thyroid Hormone Receptor, alpha (TRa) (AID 2283834).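 Note: hits raise reporter mRNA over the DMSO baseline so AC50 marks activators.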 The gist of the method: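 Transfection of HepG2 with multiple reporter transcription units, then chemical dosing for 24 h. Total RNA was reverse-transcribed, reporter sequences PCR-amplified and FAM-labelled, then sized by capillary electrophoresis. DMSO served as baseline.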

For assay [19], the target named is frog Thyroid hormone Receptor alpha (TRa), thra-a (gene 397942) (UniProt P15204). Description: ATG_frTRa_XSP2: Attagene TRANS-FACTORIAL Multi-Species (XSP2) HepG2 Assay for frog Thyroid hormone Receptor alpha (TRa) (AID 2283839). The gist of the method: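 Transfect HepG2 with multiple reporter units (GAL4-UAS), dose chemical, incubate 24 h. Isolate RNA, reverse-transcribe, PCR-amplify reporter, label with 6-FAM by primer extension, digest with HpaI, run capillary electrophoresis; induction scored against DMSO.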

The target in assay [20] is human Thyroid hormone Receptor beta (TRb), THRB (gene 7068) (UniProt P10828). As to the kind of experiment: ATG_hTRb_XSP2: Attagene TRANS-FACTORIAL Multi-Species (XSP2) HepG2 Assay for human Thyroid hormone Receptor beta (TRb) (AID 2283840).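 Note: actives raise reporter mRNA so potency reflects agonist-like gain of signal.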 The gist of the method:
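Transient transfection of human HepG2 with multi-species NR-Gal4/GAL4-UAS reporter constructs; 24 h compound treatment; RNA isolation, reverse transcription, PCR and HpaI digest; capillary electrophoresis of labeled fragments; activity fitted upward versus DMSO.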

Results filed as inconclusive are left out. Calls of active or inactive are those of the source. Rule for the calls, unless noted: active = hit-call score of the fitted dose curve at least 0.9, where 1 is the maximum; inconclusive = response in the unintended direction; inactive = score below 0.9.

One may read the AC50 as the concentration at which the activity in the assay is half-maximal.

Chain of human Thyroid hormone Receptor alpha (TRa), THRA (gene 7067) (P10827 whole entry, looked up, the tested form may be a part): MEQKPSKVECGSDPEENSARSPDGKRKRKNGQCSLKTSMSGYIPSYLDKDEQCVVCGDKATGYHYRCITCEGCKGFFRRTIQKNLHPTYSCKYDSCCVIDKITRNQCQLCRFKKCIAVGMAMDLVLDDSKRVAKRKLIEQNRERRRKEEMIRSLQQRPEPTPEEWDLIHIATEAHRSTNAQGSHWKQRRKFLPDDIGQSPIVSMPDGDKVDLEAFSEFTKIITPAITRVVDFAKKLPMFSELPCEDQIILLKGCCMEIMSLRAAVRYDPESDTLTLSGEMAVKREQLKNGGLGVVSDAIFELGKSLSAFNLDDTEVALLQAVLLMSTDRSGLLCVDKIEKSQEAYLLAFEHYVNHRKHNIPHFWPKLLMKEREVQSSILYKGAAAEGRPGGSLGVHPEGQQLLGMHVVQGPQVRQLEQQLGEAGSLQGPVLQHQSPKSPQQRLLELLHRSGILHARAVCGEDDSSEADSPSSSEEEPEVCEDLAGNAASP
Chain of Peroxisome proliferator-activated receptor gamma (Homo sapiens) (P37231 whole entry, looked up, the tested form may be a part): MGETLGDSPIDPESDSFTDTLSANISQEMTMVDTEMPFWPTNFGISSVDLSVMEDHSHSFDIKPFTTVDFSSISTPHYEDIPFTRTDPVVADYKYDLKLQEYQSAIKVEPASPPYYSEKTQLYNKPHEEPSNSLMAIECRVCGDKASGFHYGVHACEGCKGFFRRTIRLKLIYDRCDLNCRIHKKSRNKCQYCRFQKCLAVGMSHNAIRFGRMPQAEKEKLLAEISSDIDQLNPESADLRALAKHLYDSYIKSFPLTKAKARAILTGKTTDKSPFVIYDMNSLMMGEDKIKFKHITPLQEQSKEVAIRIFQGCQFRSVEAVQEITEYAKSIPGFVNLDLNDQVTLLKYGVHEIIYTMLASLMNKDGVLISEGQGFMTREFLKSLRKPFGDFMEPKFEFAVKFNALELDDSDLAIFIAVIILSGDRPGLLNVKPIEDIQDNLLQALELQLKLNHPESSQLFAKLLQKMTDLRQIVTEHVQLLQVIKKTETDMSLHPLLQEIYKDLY
Chain of zebrafish Thyroid Hormone Receptor beta (TRb), thrb (gene 30607) (Q9PVE4 whole entry, looked up): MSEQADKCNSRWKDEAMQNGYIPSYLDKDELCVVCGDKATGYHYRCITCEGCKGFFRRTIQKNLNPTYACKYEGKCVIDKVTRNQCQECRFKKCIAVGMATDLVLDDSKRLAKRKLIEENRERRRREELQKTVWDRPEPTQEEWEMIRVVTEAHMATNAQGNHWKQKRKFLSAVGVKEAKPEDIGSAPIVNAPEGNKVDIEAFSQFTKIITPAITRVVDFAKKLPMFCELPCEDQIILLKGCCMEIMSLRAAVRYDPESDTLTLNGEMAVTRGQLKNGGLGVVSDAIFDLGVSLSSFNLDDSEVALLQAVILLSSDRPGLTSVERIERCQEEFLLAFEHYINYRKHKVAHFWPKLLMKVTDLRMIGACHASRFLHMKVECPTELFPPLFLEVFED
Chain of Nuclear receptor subfamily 1 group I member 2 (Mus musculus) (O54915 whole entry, looked up, the tested form may be a part): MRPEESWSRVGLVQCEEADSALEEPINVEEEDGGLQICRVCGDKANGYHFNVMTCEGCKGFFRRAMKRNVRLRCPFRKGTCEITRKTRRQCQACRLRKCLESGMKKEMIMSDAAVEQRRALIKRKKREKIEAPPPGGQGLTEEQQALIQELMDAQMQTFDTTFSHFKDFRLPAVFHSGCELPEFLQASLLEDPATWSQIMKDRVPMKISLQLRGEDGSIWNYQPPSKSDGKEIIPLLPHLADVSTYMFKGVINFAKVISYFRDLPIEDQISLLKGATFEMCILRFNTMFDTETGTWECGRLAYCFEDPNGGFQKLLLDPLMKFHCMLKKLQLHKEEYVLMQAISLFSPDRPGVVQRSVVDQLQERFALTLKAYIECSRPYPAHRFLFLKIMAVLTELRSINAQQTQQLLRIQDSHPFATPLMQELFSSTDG
Chain of frog Thyroid hormone Receptor alpha (TRa), thra-a (gene 397942) (P15204 whole entry, looked up, the tested form may be a part): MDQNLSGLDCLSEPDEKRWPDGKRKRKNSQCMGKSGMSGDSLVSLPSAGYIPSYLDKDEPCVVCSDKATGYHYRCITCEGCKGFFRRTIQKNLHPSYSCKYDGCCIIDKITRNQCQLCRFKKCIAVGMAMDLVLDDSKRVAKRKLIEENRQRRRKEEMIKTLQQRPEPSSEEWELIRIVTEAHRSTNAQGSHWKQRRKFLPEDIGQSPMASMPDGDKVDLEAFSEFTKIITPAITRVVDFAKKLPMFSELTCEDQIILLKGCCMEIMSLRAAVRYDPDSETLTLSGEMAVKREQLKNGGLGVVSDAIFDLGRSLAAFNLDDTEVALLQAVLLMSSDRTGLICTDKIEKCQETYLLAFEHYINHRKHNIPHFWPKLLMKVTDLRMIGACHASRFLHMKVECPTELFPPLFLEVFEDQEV
Chain of zebrafish Thyroid Hormone Receptor alpha (TRa), thraa (gene 30670) (Q98867 whole entry, looked up, the tested form may be a part): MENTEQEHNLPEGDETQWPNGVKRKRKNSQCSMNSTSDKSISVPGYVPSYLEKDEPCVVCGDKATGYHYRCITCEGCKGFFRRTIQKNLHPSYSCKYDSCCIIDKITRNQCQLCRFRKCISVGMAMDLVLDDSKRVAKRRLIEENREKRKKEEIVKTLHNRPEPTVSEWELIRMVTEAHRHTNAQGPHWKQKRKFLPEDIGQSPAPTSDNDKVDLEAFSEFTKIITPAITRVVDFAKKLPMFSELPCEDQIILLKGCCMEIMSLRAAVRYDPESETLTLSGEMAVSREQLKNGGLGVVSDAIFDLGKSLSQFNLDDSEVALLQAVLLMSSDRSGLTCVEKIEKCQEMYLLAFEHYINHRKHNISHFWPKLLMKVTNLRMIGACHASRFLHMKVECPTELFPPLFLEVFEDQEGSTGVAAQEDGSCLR
Chain of human Thyroid hormone Receptor beta (TRb), THRB (gene 7068) (P10828 whole entry, looked up, the tested form may be a part): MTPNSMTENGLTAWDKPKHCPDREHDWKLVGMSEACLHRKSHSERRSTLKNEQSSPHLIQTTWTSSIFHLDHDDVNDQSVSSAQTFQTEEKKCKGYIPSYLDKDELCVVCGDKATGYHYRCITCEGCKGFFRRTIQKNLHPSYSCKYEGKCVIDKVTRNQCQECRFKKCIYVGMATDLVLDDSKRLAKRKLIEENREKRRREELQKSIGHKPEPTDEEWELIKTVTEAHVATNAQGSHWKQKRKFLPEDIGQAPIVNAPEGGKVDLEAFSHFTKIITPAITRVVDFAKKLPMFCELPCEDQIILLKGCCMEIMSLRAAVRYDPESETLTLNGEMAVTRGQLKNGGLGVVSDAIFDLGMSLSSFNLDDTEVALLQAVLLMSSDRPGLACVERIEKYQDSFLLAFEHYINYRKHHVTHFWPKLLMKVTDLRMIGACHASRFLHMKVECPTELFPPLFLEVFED
Chain of Estrogen receptor (Homo sapiens) (P03372 whole entry, looked up, the tested form may be a part): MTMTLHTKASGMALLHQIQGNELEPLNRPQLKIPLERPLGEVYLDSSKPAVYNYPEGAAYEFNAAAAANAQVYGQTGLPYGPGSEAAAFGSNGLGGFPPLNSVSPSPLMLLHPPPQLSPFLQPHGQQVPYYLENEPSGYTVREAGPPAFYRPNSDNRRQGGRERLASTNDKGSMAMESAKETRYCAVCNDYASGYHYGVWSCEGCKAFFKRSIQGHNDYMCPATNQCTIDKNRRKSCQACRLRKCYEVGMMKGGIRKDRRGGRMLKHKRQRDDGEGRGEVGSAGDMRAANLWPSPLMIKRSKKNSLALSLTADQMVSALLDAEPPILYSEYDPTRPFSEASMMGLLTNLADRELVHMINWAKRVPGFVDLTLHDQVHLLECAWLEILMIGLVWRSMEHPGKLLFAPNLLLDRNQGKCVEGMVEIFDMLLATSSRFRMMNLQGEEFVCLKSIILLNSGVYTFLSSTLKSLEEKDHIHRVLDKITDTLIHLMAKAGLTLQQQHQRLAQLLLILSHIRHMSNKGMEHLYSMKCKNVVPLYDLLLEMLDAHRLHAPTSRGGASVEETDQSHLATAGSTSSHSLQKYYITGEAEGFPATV

Take `CCN=C1C=CC(=C(c2ccc(N(CC)CC)cc2)c2ccc(N(CC)CC)cc2)c2ccccc21`: the half-maximal activity concentration (AC50) in assay [1] was 10 µM (active).

Turning to `O=C(c1ccccc1)c1ccc(O)cc1O`, the AC50 in [2] was 2.31 µM (active); in assay [3] it was 2.73 µM (active). Further, the outcome in assay [4], in assay [5], in assay [6], in assay [7], in assay [8] and in [9] was inactive. The result in assay [1] was inactive.

In the case of `CCCCCCCCn1sc(Cl)c(Cl)c1=O`, the outcome in assay [1] was inactive.

`CC(C)(C)c1cc(CCC(=O)NCCCCCCNC(=O)CCc2cc(C(C)(C)C)c(O)c(C(C)(C)C)c2)cc(C(C)(C)C)c1O`: the compound was classed as inactive in [10], in assay [11], in assay [13], in assay [14], in assay [15] and in assay [16]. In assay [17], the compound was classed as inactive. For the same compound, the half-maximal activity concentration (AC50) in assay [12] is 0.203 µM (active).

As to `CCCCCCCCCc1ccc(OCCO)cc1`, the half-maximal activity concentration (AC50) in assay [1] is 24.3 µM (active).

As for `CCN=c1cc2oc3cc(NCC)c(C)cc3c(-c3ccccc3C(=O)OCC)c-2cc1C`, the AC50 in assay [1] was 30.8 µM (active).

In the case of `COCCOCCC[Si](C)(O[Si](C)(C)C)O[Si](C)(C)C`, in [1], the result was inactive.

Turning to `CCCCCCCCCCCCC[N+](C)(C)Cc1ccccc1`, the result in assay [1] was inactive.

`CCCCCCCC/C=C\CCCCCCCC(=O)N(C)CC(=O)O`: the outcome in assay [1] was inactive.

Take `CCc1cc(Cc2cc(CC)c(N)c(CC)c2)cc(CC)c1N`: in assay [1], the result was inactive.

As to `CC(C)Nc1ccc(NC(C)C)c2c1C(=O)c1ccccc1C2=O`, the concentration at half-maximal activity (AC50) in [1] is 15.3 µM (active).

Consider `CCC(Cc1c(I)cc(I)c(N)c1I)C(=O)O` (stereo not given), for which the result in [1] was inactive.

For the compound `O=C1C=CC(=O)N1c1ccccc1`, the AC50 in [1] was 81.6 µM (active).

As to `CCCCCCCCCCCCCC[P+](CCCC)(CCCC)CCCC`, the AC50 in assay [1] was 15.9 µM (active).

As to `Nc1c(Br)cc([N+](=O)[O-])cc1Br`, the call in assay [10], in assay [11], in [14], in assay [15], in assay [16] and in [17] was inactive. The concentration at half-maximal activity (AC50) in assay [12] is 20.7 µM (active).

Turning to `C[C@]12CC[C@H]3C(=CCc4cc(O)ccc43)[C@@H]1CCC2=O`, in assay [3], the concentration at half-maximal activity (AC50) was 0.0228 µM (active). The outcome in [4], in [18], in [7], in assay [8], in assay [9] and in assay [19] was inactive. The outcome in assay [20] and in assay [1] was inactive.

(Values after PubChem BioAssay (EPA / NIEHS).)
